Among the data in PubChem BioAssay (EPA / NIEHS) are outcome and AC50 values, retold here.

Read-out in assay [1]: Thrombomodulin, THBD (gene 7056)
Briefly: BSK_CASM3C_Thrombomodulin: BioMAP Diversity Plus: CASM3C Assay for Thrombomodulin Biomarker Activity (AID 2283051).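 Note: thrombomodulin protein level measured by ELISA 24 h after dosing.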 The conditions noted are these: primary human coronary artery smooth muscle cells; actives raise or lower the signal.

Read-out in assay [2]: Tissue Factor, F3 (gene 2152)
The experiment in a line: BSK_CASM3C_TissueFactor: BioMAP Diversity Plus: CASM3C Assay for Tissue Factor Biomarker Activity (AID 2283052).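 Note: cell surface tissue factor protein level read by ELISA.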 Particulars: primary human coronary artery smooth muscle cells; actives raise or lower the signal.

Read-out in assay [3]: Interferon-gamma inducible Protein 10 (IP10), CXCL10 (gene 3627)
The experiment in a line: BSK_hDFCGF_IP10: BioMAP Diversity Plus: hDFCGF Assay for Interferon-gamma inducible Protein 10 (IP10) Biomarker Activity (AID 2283053). Particulars: primary human foreskin fibroblasts; actives raise or lower the signal. A digest of the protocol: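 Primary foreskin fibroblasts, human; 24 h compound exposure; IP-10 by ELISA; bidirectional fit vs DMSO.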

Read-out in assay [4]: Urokinase-type plasminogen activator receptor (uPAR), PLAUR (gene 5329)
Briefly: BSK_CASM3C_uPAR: BioMAP Diversity Plus: CASM3C Assay for Urokinase-type plasminogen activator receptor (uPAR) Biomarker Activity (AID 2283054).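 Note: cell-surface uPAR protein level quantified by ELISA.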 The conditions noted are these: primary human coronary artery smooth muscle cells; actives raise or lower the signal.

Read-out in assay [5]: Vascular cell adhesion molecule 1 (VCAM1), VCAM1 (gene 7412)
The experiment in a line: BSK_CASM3C_VCAM1: BioMAP Diversity Plus: CASM3C Assay for Vascular cell adhesion molecule 1 (VCAM1) Biomarker Activity (AID 2283055).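 Note: VCAM-1 protein level quantified by ELISA on the cells.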 Particulars: primary human coronary artery smooth muscle cells; actives raise or lower the signal.

Read-out in assay [6]: Collagen III, COL3A1 (gene 1281)
The experiment in a line: BSK_hDFCGF_CollagenIII: BioMAP Diversity Plus: hDFCGF Assay for Collagen III Biomarker Activity (AID 2283056). Particulars: primary human foreskin fibroblasts; actives raise or lower the signal. A digest of the protocol:
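Human foreskin fibroblast primary cultures sampled 24 h after dosing; Collagen III quantified by ELISA. Signal fitted bidirectionally against DMSO baseline.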

Read-out in assay [7]: Epidermal growth factor receptor (EGFR), EGFR (gene 1956)
Briefly: BSK_hDFCGF_EGFR: BioMAP Diversity Plus: hDFCGF Assay for Epidermal growth factor receptor (EGFR) Biomarker Activity (AID 2283057). Particulars: primary human foreskin fibroblasts; actives raise or lower the signal. A digest of the protocol:
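hDFCGF system, primary human foreskin fibroblasts; compound 24 h; EGFR measured by ELISA; DMSO = negative control/baseline; bidirectional fitting.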

Read-out in assay [8]: Interleukin-8 (IL8), CXCL8 (gene 3576)
The experiment in a line: BSK_hDFCGF_IL8: BioMAP Diversity Plus: hDFCGF Assay for Interleukin-8 (IL8) Biomarker Activity (AID 2283058). The conditions noted are these: primary human foreskin fibroblasts; actives raise or lower the signal. A digest of the protocol:
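Primary human foreskin fibroblasts (hDFCGF system) dosed with chemical; IL-8 measured by ELISA 24 hours later. Bidirectional curve fitting relative to DMSO baseline; cytotoxicity tracked in parallel cultures by SRB total protein staining.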

The nature of assay [9]: BSK_hDFCGF_Proliferation: Cell Proliferation Assessment in the BioMAP Diversity Plus: hDFCGF Assay (AID 2283059).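 Note: curves fitted for both rise and fall of signal versus DMSO baseline.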 Particulars: primary human foreskin fibroblasts. A digest of the protocol:
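This proliferation readout used SRB total-protein staining of human foreskin fibroblasts […], normalized to DMSO with bidirectional curve fitting.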

Read-out in assay [10]: Macrophage colony-stimulating factor (MCSF), CSF1 (gene 1435)
Briefly: BSK_hDFCGF_MCSF: BioMAP Diversity Plus: hDFCGF Assay for Macrophage colony-stimulating factor (MCSF) Biomarker Activity (AID 2283060). The conditions noted are these: primary human foreskin fibroblasts; actives raise or lower the signal. A digest of the protocol: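 Human foreskin fibroblast primary cultures; M-CSF measured by ELISA 24 hours after chemical dosing. Bidirectional fitting relative to DMSO, with overt cytotoxicity tracked by parallel SRB total-protein staining (0.1% SRB, 10% TCA fixation, 560 nm).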

Molecules are shown by their SMILES. “And” between values parts separate entries of the source, which are not always exact repeats. Equal values may be shown once. Some compounds were tested as several samples or in several runs, with calls that do not always agree. The source made the active and inactive calls. Rule for the calls: active = hit-call score of the fitted dose curve at least 0.9, where 1 is the maximum; inactive = score below 0.9.

For the compound `C[C@]12CCC(=O)C=C1CC[C@@H]1[C@@H]2CC[C@]2(C)C(=O)CC[C@@H]12`, the outcome in assay [1], in [2], in [3], in assay [4], in assay [5] and in assay [6] was inactive. Further, the result in [7], in [8] and in [10] was inactive. Also, in assay [9], the AC50 was 13.2 µM (active).
Take `CCSC(=O)N(CC)C1CCCCC1`: the outcome in assay [1], in [2], in [3], in assay [4], in assay [5] and in assay [6] was inactive. In addition, the result in assay [7], in [8], in [9] and in [10] was inactive.
As to `CC#Cc1cc(C)nc(Nc2ccccc2)n1`, the outcome in [1], in [2], in [3], in assay [4], in assay [5] and in [6] was inactive. Besides, the result in assay [7], in [8], in assay [9] and in [10] was inactive.
Take `O=NN(c1ccccc1)c1ccccc1`: in [1], the AC50 is 4.46 µM (active). Also, the outcome in assay [2], in assay [3], in assay [4], in assay [5], in assay [6] and in assay [7] was inactive. In addition, the result in assay [8], in [9] and in [10] was inactive.
Turning to `CCC(C)c1cc([N+](=O)[O-])cc([N+](=O)[O-])c1O` (stereo unspecified), the result in assay [1], in assay [2], in [3], in assay [5], in assay [6] and in [7] was inactive. In addition, the outcome in assay [8] was inactive. Also, the results for the AC50 in assay [4], in assay [9] and in assay [10] were 31.3 µM (active), 3.85 µM (active) and 4.2 µM (active), respectively.
With `COc1ccc(O)c(C(C)(C)C)c1`, the outcome in [1], in [2], in [3], in assay [4], in [5] and in [6] was inactive. Besides, the result in assay [7], in assay [8], in assay [9] and in assay [10] was inactive. Besides, in [6], the AC50 is 3.97 µM (active) and 8.37 µM (active).
Take `O=C(O)C(F)(F)C(F)(F)C(F)(F)C(F)(F)C(F)(F)F`: the result in assay [1], in assay [2], in [3], in [4], in assay [5] and in assay [6] was inactive. Besides, the result in assay [7], in assay [8], in [9] and in [10] was inactive.
Regarding `O=C(O)C(F)(F)C(F)(F)C(F)(F)C(F)(F)C(F)(F)C(F)(F)C(F)(F)C(F)(F)C(F)(F)F`, the result in assay [1], in assay [2], in assay [4], in assay [5] and in [7] was inactive. Moreover, the AC50 in [3] is 28.5 µM (active) and 29.1 µM (active) and 32.8 µM (active); in assay [5], 41.3 µM (active) and 30 µM (active); in assay [6], 29.7 µM (active) and 30 µM (active); in [7], 7.6 µM (active); in assay [8], 36.9 µM (active) and 57.3 µM (active) and 55.1 µM (active); in [9] it was 13.5 µM (active) and 16.5 µM (active) and 17.1 µM (active). Besides, the AC50 in assay [10] is 30.4 µM (active) and 21.9 µM (active) and 21.6 µM (active).
For `CCC(C)(CC)c1cc(NC(=O)c2c(OC)cccc2OC)on1`, the outcome in [1], in assay [2], in [3], in [4], in [5] and in assay [6] was inactive. For the same compound, the result in assay [7], in assay [8], in assay [9] and in [10] was inactive.
As for `ClC(Cl)=C(c1ccc(Cl)cc1)c1ccc(Cl)cc1`, the AC50 was 20 µM (active) in assay [1]; 26.4 µM (active) in assay [3]; 24.5 µM (active) in assay [6]; 30 µM (active) in assay [8]; 5.36 µM (active) in assay [9]; 20 µM (active) in assay [10]. Also, the outcome in assay [2], in assay [4], in assay [5] and in assay [7] was inactive.
In the case of `Oc1c(Cl)c(Cl)c(Cl)c(Cl)c1Cl`, the outcome in [1], in [2], in [4], in assay [7], in [8] and in assay [10] was inactive. The AC50 in [2] is 34.9 µM (active); in [3] it was 10.2 µM (active) and 13.1 µM (active); in assay [4], 20 µM (active); in [5], 20 µM (active); in assay [6], 2.34 µM (active) and 2.57 µM (active); in assay [9], 3.11 µM (active) and 8.24 µM (active). In addition, the AC50 in assay [10] was 6.44 µM (active).
`N#Cc1ccc(N(CC(N)=O)CC(F)(F)F)cc1C(F)(F)F`: the result in [1], in assay [2], in assay [3], in assay [4], in assay [5] and in assay [6] was inactive. The outcome in assay [7], in assay [8], in assay [9] and in assay [10] was inactive.
On to `Cc1cccc(C)c1N`, for which the outcome in assay [1], in assay [2], in assay [3], in [4], in assay [5] and in assay [6] was inactive. For the same compound, the result in assay [7], in assay [8], in [9] and in assay [10] was inactive.
`c1ccc(-c2ccccc2)cc1`: the result in assay [1], in [2], in [3], in assay [4], in [5] and in assay [6] was inactive. Also, the result in assay [7], in assay [8], in assay [9] and in assay [10] was inactive.
For `Sc1ccccc1`, the result in [1], in assay [2], in [3], in [4], in assay [5] and in [6] was inactive. Besides, the result in assay [7], in assay [8], in assay [9] and in [10] was inactive.
As for `Cc1ccccc1[N+](=O)[O-]`, the outcome in assay [1], in assay [2], in assay [3], in [4], in [5] and in [6] was inactive. For the same compound, the outcome in [7], in assay [8], in [9] and in assay [10] was inactive.

As usually defined, the AC50 is the concentration giving half of the maximal activity seen.
